Results published in the supplement of paper PMC10338343.
± gives the standard deviation.

system: MILI (PIWIL2) piRISC loaded with piRNA #1 (26 nt); experiment: pre-steady-state target cleavage rate (min^-1); guide: piRNA #1 5'p-UGAGGUAGUAGGUUGUAUAGUAUCCA; higher = faster piRNA-guided slicing of the target; settings: auxiliary factor: 500 nM mouse GTSF1;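 also: 1 nM active piRISC with 0.1 nM target library at 33 °C single turnover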
How it was run: (§1)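 In this Cleave-'n-Seq assay, uncleaved targets were sequenced and normalised to depth and to weakly complementary targets. They came from a transcribed, DNA-blocked target RNA library […] mixed with 1 nM active affinity-purified piRISC carrying one synthetic guide, with or without 500 nM GTSF1 partner protein, in HEPES–potassium acetate buffer at 33 °C for 0–8 or 0–960 min. After three trials were pooled and k3 was capped at 0.0001 min^-1, the pre-steady-state cleavage rate was obtained from a burst-and-steady-state fit.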

Compared with GGAGACGAUACUAUACAACCUACUACCUCCA, GGAGACCAUACUAAACAACCUACUACCUCA is lower in “pre-steady-state target cleavage rate” value: 0.214 ± 0.014 for the first, 0.153 ± 0.016 for the second.

Going from GGAGACCUAUGUAUACAAGGAACUACCUCA to GGAGAGGAUACUUUACAUCCUACUACCUCA, the “pre-steady-state target cleavage rate” value rises from 0.00296 ± 0.0028 to 0.253 ± 0.016.

Going from GGAGACCUAUGUAUACAACCUACUACUUCA to GGAGACCUUUCUAUACAACCUUCUACCUCA, the “pre-steady-state target cleavage rate” value falls from 0.0634 ± 0.0075 to 0.00706 ± 0.003.

Going from GGAGACCUUCCUAUACAACCUACUACCUCA to GGAGACCUAUGAAACAACCUACUACCUCA, the “pre-steady-state target cleavage rate” value falls from 0.113 ± 0.027 to 0.00673 ± 0.0031.

Going from GGAGACCAUACUAUAGUUCCUACUACCUCA to GGAGAGGAUACUAUACUUGCUACUACCUCA, the “pre-steady-state target cleavage rate” value falls from 0.156 ± 0.019 to 0.0407 ± 0.0049.

Compared with GGAGAGGAUAGUAAACAACCUACUACCUCA, GGAGACCUUACUAUACAUGGUACUACCUCA is lower in “pre-steady-state target cleavage rate” value: 0.0497 ± 0.011 for the first, 0.00395 ± 0.0029 for the second.

GGAGACCUUACUAUACAACCUACUCCUCA and GGAGUGGAUAGUAUACAACCUACUAGCUCA are within error of each other in “pre-steady-state target cleavage rate” value: 0.00492 ± 0.0027 for the first, 0.00679 ± 0.003 for the second.

GGAGACCUAACUAUACAACCUACUAACUCA and GGAGACCUAUCUAUACUACCUACUACCACA are within error of each other in “pre-steady-state target cleavage rate” value: 0.1 ± 0.03 for the first, 0.117 ± 0.015 for the second.

Going from GGAGACGAUACUAUUCAACCUACUACCUGA to GGAGACCUAUGAUAUGUUCGUACUACCUGA, the “pre-steady-state target cleavage rate” value falls from 0.105 ± 0.017 to less than 0.0001.

GGAGACCUUACUAUACAACCUUCUUCCUCA and GGAGACCUAUGUAUAGAACCUACUACCUGA are within error of each other in “pre-steady-state target cleavage rate” value: 0.00391 ± 0.0031 for the first, 0.00583 ± 0.0025 for the second.

Going from GGAGACCUAUCUAUACAACCUAGCUACCUCA to GGAGACCUAUGAUAACAACCUACUUACCUCA, the “pre-steady-state target cleavage rate” value falls from 0.0218 ± 0.0062 to 0.00599 ± 0.0021.

First: GGAGACCUAUCUAUACCACCUACUACCUCA
Second: GGAGAGGAUUCUAUACAACCUACUUCCUCA
The “pre-steady-state target cleavage rate” value of the first is higher: 0.095 ± 0.017 for the first, 0.00504 ± 0.0027 for the second.

First: GGAGACCUAACUAUACAACCUACAAGCUCA
Second: GGAGACCUAUGUAUACAACCUACUAUCCUCA
The “pre-steady-state target cleavage rate” value of the first is lower: 0.0191 ± 0.011 for the first, 0.0887 ± 0.011 for the second.

First: GGAGACCUAACUAUACAACCUACUACAUCA
Second: GGAGACCUAUGUAUACUACCUACUACCUGA
The “pre-steady-state target cleavage rate” value of the first is higher: 0.0477 ± 0.014 for the first, 0.0173 ± 0.0042 for the second.

Compared with GGAGACGAUACUAUACAACGUACUACCACA, GGAGUGGAUACUAAACAACCAACUACCUCA is lower in “pre-steady-state target cleavage rate” value: 0.0317 ± 0.0055 for the first, 0.007 ± 0.0021 for the second.

Going from GGAGACCUAUGAUUACAACGUACUACCUCA to GGAGACCUUAAUAUACAACCUACUACCUCA, the “pre-steady-state target cleavage rate” value rises from 0.00443 ± 0.0016 to 0.0318 ± 0.0064.

Compared with GGAGACCUAACUAUACAUCCUAGUACCUCA, GGAGAGGAUUCUAUACAAGCUACUACCUCA is higher in “pre-steady-state target cleavage rate” value: 0.0577 ± 0.02 for the first, 0.15 ± 0.01 for the second.

Going from GGAGACCUAUGUAUACAUCCUACUACGUCA to GGAGACGUUAGUAUACAACCUACUACCUCA, the “pre-steady-state target cleavage rate” value rises from 0.0275 ± 0.0061 to 0.119 ± 0.013.

GGAGACCUAUGUAAACAACCUAGUACCUCA and GGAGACCUAUGAAUACAACCUACGUACCUCA are within error of each other in “pre-steady-state target cleavage rate” value: 0.00454 ± 0.0024 for the first, 0.00396 ± 0.0023 for the second.

Going from GGAGAGGAUACAUAACAACCUACUACCUCA to GGAGACCUAUGUACACAACCUACUACCUCA, the “pre-steady-state target cleavage rate” value falls from 0.123 ± 0.011 to 0.0498 ± 0.0086.

system: EfPiwi piRISC loaded with piRNA #1 (26 nt); experiment: pre-steady-state target cleavage rate (min^-1); auxiliary factor: 500 nM Ephydatia muelleri Gtsf1; guide: piRNA #1 5'p-UGAGGUAGUAGGUUGUAUAGUAUCCA; MIWI and MILI are mouse PIWI proteins and EfPiwi is from a freshwater sponge; tags in brackets are library labels; higher = faster piRNA-guided slicing of the target; settings: not given
How it was run: as §1

First: GGAGACCAUACUAAACAACCUACUACCUCA
Second: GGAGAGGAUACUUUACAUCCUACUACCUCA
The “pre-steady-state target cleavage rate” value of the first is higher: 0.0127 ± 0.0048 for the first, 0.00455 ± 0.0027 for the second.

First: GGAGACGAUACUAUUCAACCUACUACCUGA
Second: GGAGACCUAACUAUACAACCUACUACAUCA
The “pre-steady-state target cleavage rate” value of the first is lower: 0.00421 ± 0.0019 for the first, 0.0146 ± 0.0083 for the second.

GGAGACGAUACUAUACAACGUACUACCACA and GGAGUGGAUACUAAACAACCAACUACCUCA are within error of each other in “pre-steady-state target cleavage rate” value: 0.0042 ± 0.0021 for the first, 0.0031 ± 0.0017 for the second.

GGAGAGGAUUCUAUACAAGCUACUACCUCA and GGAGACGUUAGUAUACAACCUACUACCUCA are within error of each other in “pre-steady-state target cleavage rate” value: 0.00384 ± 0.0028 for the first, 0.00686 ± 0.0036 for the second.
